# Laboratory results as given in PubChem BioAssay (NCATS).
# Records with an inconclusive call do not appear. Where a call stands in place of a potency, no number is given. Activity calls are given as the source filed them. The call rests on the fitted dose curve; in most records, active means well fitted inhibition curve with a large enough effect; inconclusive means small, poorly fitted or top-dose-only effect; inactive means flat fitted curve, though single readings scatter.
# Tested on: Zika virus NS2B-NS3 protease
# Assay: Primary screen GU AMC qHTS for Zika virus inhibitors (AID 1347154); further: nearly all actives have a fitted effect of over 70% in size
# Conditions: Zika NS2B-NS3 unlinked protease, AMC fluorogenic substrate; series mostly up to 54.1 µM
# How it was run: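 Unlinked Zika NS2B hydrophilic domain/NS3 protease domain noncovalent complex (25 nM final) in 10 mM Tris-HCl pH 8.0, 0.01% Tween 20, with AMC peptide substrate. Fluorescence (ex 340, em 450 nm) change over 15 min, room temperature; percent inhibition fitted to 4-parameter Hill equation.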
SMILES,"activity change, negative = inhibition",Potency
CC[C@H](C)[C@H](NC(=O)[C@H](C)NC(=O)[C@H](CC(N)=O)NC(=O)[C@H](CCCCN)NC(=O)[C@H](Cc1ccccc1)NC(=O)[C@H](CC(C)C)NC(=O)[C@@H](NC(=O)[C@@H](NC(=O)[C@H](CC(C)C)NC(=O)[C@@H]1CCCN1C(=O)[C@@H](NC(=O)[C@H](CCC(N)=O)NC(=O)[C@H](CO)NC(=O)[C@H](CCCCN)NC(=O)[C@H](CCC(=O)O)NC(=O)[C@H](CO)NC(=O)[C@@H](NC(=O)[C@H](CCSC)NC(=O)[C@H](Cc1ccccc1)NC(=O)CNC(=O)CNC(=O)[C@@H](N)Cc1ccc(O)cc1)[C@@H](C)O)[C@@H](C)O)C(C)C)[C@@H](C)O)C(=O)N[C@H](C(=O)N[C@@H](CCCCN)C(=O)N[C@@H](CC(N)=O)C(=O)N[C@@H](C)C(=O)N[C@@H](Cc1ccc(O)cc1)C(=O)N[C@@H](CCCCN)C(=O)N[C@@H](CCCCN)C(=O)NCC(=O)N[C@@H](CCC(=O)O)C(=O)O)[C@@H](C)CC,2.8% [at 6.83 µM] (inactive),–
CC(N)COC(=O)C(CCCCN)NC(=O)Cc1c(-c2ccc3ccccc3c2)[nH]c2c1ccc1ccccc12 (stereo not given),–,inactive
COC(=O)[C@H]1C2CC3c4[nH]c5ccccc5c4CCN3CC2CC[C@@H]1O (stereo not given in full),–,inactive
CCCCC/C=C\C/C=C\CCCCCCCC(N)=O,15% [at 6.83 µM] (inactive),–
C=C1Cc2c(Cl)cc3[nH]c4c5c3c2[C@@]2(O)[C@@H]1C[C@@H]2C(C)(C)O[C@H]5[C@@H]1CC[C@@]2(O)[C@@]35O[C@@H]3[C@@H](O)[C@@H](C(=O)O)O[C@H]5CC[C@]2(C)[C@@]41C,–,inactive
